# In the library only some 4.3% were active in any assay of this set; here they are far more common.
# dFosB activator – activators of mouse delta FosB homodimer | purified delta FosB, TAMRA-CDK5 oligo fluorescence polarization; percent of positive-control signal above neutral wells | activation, % at 25 µM | actives 0.99% (n = 340,000);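 active = mean activation above about 17%, with every replicate also reaching it, limit read from the data, passing the limit was not always enough; inconclusive = only one of the two conditions met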
# Target sequence (P13346 whole entry, looked up): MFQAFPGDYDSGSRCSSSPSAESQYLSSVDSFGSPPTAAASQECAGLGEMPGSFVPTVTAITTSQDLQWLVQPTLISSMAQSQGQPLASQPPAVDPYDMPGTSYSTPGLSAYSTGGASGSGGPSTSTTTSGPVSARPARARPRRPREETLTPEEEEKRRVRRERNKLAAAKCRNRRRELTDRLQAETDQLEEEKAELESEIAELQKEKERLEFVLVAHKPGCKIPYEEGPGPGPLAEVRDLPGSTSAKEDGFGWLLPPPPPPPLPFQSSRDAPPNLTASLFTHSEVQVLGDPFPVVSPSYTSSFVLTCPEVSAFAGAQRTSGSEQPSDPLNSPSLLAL
# UBC13 inh – human UBC13 polyubiquitination inhibition. P61088. UBC13 polyubiquitin chain formation, TR-FRET. inhibition, % at 20 µM. actives 0.47% (n = 330,000); in the data active = inhibition above about 45%, passing the limit was not always enough; inconclusive = no clear call, values can overlap the other calls
# Target sequence (P61088 whole entry, looked up): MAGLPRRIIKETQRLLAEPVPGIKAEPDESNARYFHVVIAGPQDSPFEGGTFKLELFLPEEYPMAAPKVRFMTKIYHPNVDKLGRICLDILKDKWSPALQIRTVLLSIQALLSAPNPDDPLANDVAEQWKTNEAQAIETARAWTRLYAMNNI
# GRIN3A LBD mod – modulators (binders) of human NR3A ligand-binding domain. NR3A LBD differential scanning fluorimetry, Tm shift; 0% = protein alone, 100% = glycine-bound protein. Tm shift relative to glycine control, % at 25 µM. actives 2.5% (n = 340,000);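 active = melting temperature shift of at least 10% of the positive control shift, at one fixed dose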
# NALP1 yeast inh – inhibitors of NALP1 inflammasome in yeast; S. cerevisiae NALP1/ASC/caspase-1 growth, X-gal OD620, 72 h; inhibition, % at 10 µM; actives 0.61% (n = 280,000); AID 2071; in the data active = inhibition mostly above about 24%, no sharp cut-off; inactive = mostly below about 32%
# CR mimetic SO – caloric restriction mimetics inhibiting age-related superoxide in yeast; superoxide response (% of plate mean), % at 10 µM; actives 0.18% (n = 330,000); S. cerevisiae aged cells, superoxide DHE fluorescence; hits give low values;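 active = superoxide response under a set limit, about three screen SD below normal, cut at about 65% in these data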;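 note: yeast aged for seven days with compound at 30 °C before DHE staining; 100% = average MFI of all compound-treated wells on the plate with controls excluded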
# Casp3 counter – caspase-3 inhibition (UBC13 counter-screen); inhibition, % at 20 µM; actives 4% (n = 1,400); shares compounds with UBC13 inh; Recombinant caspase-3, Caspase-Glo 3/7 luminescence, 60 min;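 active = mean inhibition across replicates above about 26%, limit read from the data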;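 note: plate controls were DMSO with caspase-3 for no effect and DMSO wells lacking enzyme for full effect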
# UBC13 confirm – confirmation of human UBC13 polyubiquitin inhibitors. inhibition, % at 10 µM. AID 488859. actives 68% (n = 1,400). shares compounds with UBC13 inh. UBC13 polyubiquitination, TR-FRET, biochemical; in the data active = inhibition above about 45%; inconclusive = no clear call, values can overlap the other calls
# * marks the source's active call; other numbers are inactive results; u = inconclusive; x = not tested or not shown.
SMILES,dFosB activator,UBC13 inh,GRIN3A LBD mod,NALP1 yeast inh,CR mimetic SO,Casp3 counter,UBC13 confirm
COc1ccc(C(=O)Nn2c(SCC(=O)NCC3CCCO3)nc3ccccc3c2=O)cc1 (configuration not stated),-5,58*,1,30,106,71*,48*
COc1cc2sc(-c3ccc(S(C)(=O)=O)cc3)c(C(=O)NCCCCO)c2cc1OC,2,46*,0,x,100,3,43
CCN1C(N(C)CCc2c[nH]c3ccccc23)=N[C@@H](c2cccc(C(F)(F)F)c2)C(C(=O)OC)=C1C,-1,60*,-4,x,92,-1,49*
CC(C)CC(C(=O)NC(C)(C)C)N(CC1CCCO1)C(=O)c1snc(C(N)=O)c1N (configuration not stated),-3,78*,0,3,101,-4,81*
CCOc1ccccc1/C=N/n1c(C2CCCCC2)n[nH]c1=S,2,-5,1,-2,105,x,x
NC(N)=NCCCC(NC(=O)c1ccccc1)C(=O)Nc1ccc2ccccc2c1 (configuration not stated),-26,48*,5,x,90,-1,30
COc1cc(Br)c(CN2CCCN(C)CC2)cc1OC,1,1,-1,-11,97,x,x
CCCOc1ccc(C2c3c(oc4cc(C)c(C)cc4c3=O)C(=O)N2CCCN(C)C)cc1OCC (configuration not stated),15,3,-2,0,118,x,x
Cn1c(=O)c2c(ncn2Cc2ccc(Cl)cc2)n(C)c1=O,6,57*,0,12,98,-6,53*
COc1cccc(N2CCN(C(=O)c3ccc(-c4ccccc4)cc3)CC2)c1,-3,3,3,0,79,x,x
C=CCn1c(=O)c(C(=O)Nc2ccc(C)cn2)c(O)c2ccccc21,-3,55*,-1,0,102,3,30
O=C(Nc1ccc(C(=O)O)cc1)Nc1cccc([N+](=O)[O-])c1,11,-1,1,11,88,x,x
CC(C)(C)c1cc(NCCCn2ccnc2)n2ncc(-c3ccc(Cl)cc3)c2n1,-10,52*,20*,14,114,0,77*
O=C(NCc1ccco1)c1ccc(Cl)cc1[N+](=O)[O-],-4,x,1,-8,94,x,x
CCCCCCCCNC(C)C(O)c1ccc(SC(C)C)cc1 (configuration not stated),-11,71*,2,78*,100,-2,75*
O=C(CCCCn1c(=O)c2ccccc2n(Cc2ccccc2)c1=O)NC1CCN(Cc2ccccc2)CC1,-14,94*,-2,3,108,1,108*
CN(C)CCCNC(=O)c1ccc(-c2cc(O)c3ncccc3c2)cc1,46*,112*,-3,x,110,2,118*
CC(=O)Nc1cc2c(cc1Br)-c1ccccc1C2,3,x,1,x,x,x,x
CCCn1c2ccccc2c2nc3ccccc3nc21,-46,47*,6,-10,103,5,41
COC(=O)c1sccc1NC(=O)Cc1ccc(OC)c(OC)c1,5,5,0,24,110,x,x
COc1ccc(CNC(=O)C2(CC3CC(c4ccccc4)=NO3)CCN(C(=O)OC(C)(C)C)CC2)cc1 (configuration not stated),-9,77*,-4,x,101,-4,-7
CCOC(=O)N1CCN(S(=O)(=O)c2ccc(C(=O)N(CCCN(C)C)c3nc4c(F)cc(F)cc4s3)cc2)CC1,1,5,4,x,102,x,x
CCOC(=O)c1c(C)n(-c2ccc(C)cc2)c2ccc(OCC(O)CNCC3CCCO3)cc12 (configuration not stated),30*,56*,-17,-12,102,0,77*
NC1=NC[C@H](Cc2ccc(O)cc2)N1CCC12CC3CC(CC(C3)C1)C2,-2,78*,-2,x,97,2,58*
CC(=O)c1ccc(NC(=O)COC(=O)Cn2cnc3ccccc32)cc1,-3,1,0,x,104,x,x
SMILES,dFosB activator,UBC13 inh,GRIN3A LBD mod,NALP1 yeast inh,CR mimetic SO,Casp3 counter,UBC13 confirm
c1ccc2c(C[C@@H]3CNCCN3CCC34CC5CC(CC(C5)C3)C4)cccc2c1,2,50*,-2,x,117,-3,53*
CN1CCC(CC(C(=O)N2CCCC2)(c2ccccc2)c2ccccc2)C1 (configuration not stated),-4,x,0,x,x,x,x
O=C(NCC1CCN(Cc2ccccc2F)CC1)C1CCCN(c2ncnc3c2nc2n3CCCCC2)C1 (configuration not stated),-13,47*,4,25,86,1,60*
CCCOc1ccc(C(=O)NNC(=S)NC(C)=O)cc1,3,75*,-1,6,174,2,95*
O=C(Nc1ccncc1)c1ccc(Cl)c(S(=O)(=O)N2CCCC2)c1,-6,1,-1,x,104,x,x
O=C(NCCCN1CCCCC1)C1CCN(c2ncnc3c2nc2n3CCCCC2)CC1,-1,73*,-4,10,108,-1,86*
CN(C)S(=O)(=O)c1cc(NC(=O)COC(=O)Cc2ccc(Cl)cc2Cl)ccc1Cl,-11,2,2,20,103,x,x
C=CCNC(=O)NC(=O)CSc1nnc(C(F)(F)F)n1C,3,48*,0,-6,91,0,9
CN1Cc2c(N3CCOCC3)nc3sc(C(=O)c4ccc(Br)cc4)c(N)c3c2CC1(C)C,x,51*,-6,11,102,0,85*
Fc1ccc(NC(=S)N2CCN(c3ncccn3)CC2)cc1,1,-2,-3,-11,97,x,x
CC(CNC(=O)c1ccccc1Cl)NC(=O)c1ccccc1Cl (configuration not stated),x,0,1,x,93,x,x
CCC(=O)NNC(=O)CCC(=O)Nc1ccccc1,x,x,x,9,x,x,x
O=C(COC(=O)CCCCCN=C1NS(=O)(=O)c2ccccc21)Nc1ccc(Cl)c(Cl)c1,u,49*,22*,33,92,-6,39
COc1ccc2cc1Oc1ccc(cc1)C[C@H]1c3c(cc(OC)c4c3Oc3c(ccc5c3[C@H](C2)N(C)CC5)O4)CCN1C,u,80*,-14,x,93,0,78*
O=C(/C=C/c1cccc([N+](=O)[O-])c1)c1cccs1,1,13,0,40,106,x,x
Cc1ccc(S(=O)(=O)N2CCN(c3ncccn3)CC2)c(C)c1,-6,-8,-3,x,103,x,x
